Out of some 340,000 compounds screened, about 2,100 (0.62%) were called active.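 Rule for the calls: active = first-screen hits whose inhibition reached a set limit at any dose in the follow-up dose series; inconclusive = inhibition above the set first-screen limit but never retested; inactive = the rest.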 These entries were drawn from the full list. Potency and affinity values are given separately.
molecular target: Rac GTPase-activating protein 1 (Homo sapiens) (UniProt Q9H0H5); assay: blockers of MgcRacGAP-driven Rac1 GTP hydrolysis – biochemical, ADP Hunter fluorescence, primary and confirmatory, confirmation (AID 624330); settings: MgcRacGAP-stimulated Rac1 GTP hydrolysis, at 30 µM, active compounds read high, GST-tagged Rac1 F28L mutant substrate;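 note: fluorescence reports GDP produced by GAP-driven GTP hydrolysis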
Sequence (Q9H0H5 whole entry, looked up): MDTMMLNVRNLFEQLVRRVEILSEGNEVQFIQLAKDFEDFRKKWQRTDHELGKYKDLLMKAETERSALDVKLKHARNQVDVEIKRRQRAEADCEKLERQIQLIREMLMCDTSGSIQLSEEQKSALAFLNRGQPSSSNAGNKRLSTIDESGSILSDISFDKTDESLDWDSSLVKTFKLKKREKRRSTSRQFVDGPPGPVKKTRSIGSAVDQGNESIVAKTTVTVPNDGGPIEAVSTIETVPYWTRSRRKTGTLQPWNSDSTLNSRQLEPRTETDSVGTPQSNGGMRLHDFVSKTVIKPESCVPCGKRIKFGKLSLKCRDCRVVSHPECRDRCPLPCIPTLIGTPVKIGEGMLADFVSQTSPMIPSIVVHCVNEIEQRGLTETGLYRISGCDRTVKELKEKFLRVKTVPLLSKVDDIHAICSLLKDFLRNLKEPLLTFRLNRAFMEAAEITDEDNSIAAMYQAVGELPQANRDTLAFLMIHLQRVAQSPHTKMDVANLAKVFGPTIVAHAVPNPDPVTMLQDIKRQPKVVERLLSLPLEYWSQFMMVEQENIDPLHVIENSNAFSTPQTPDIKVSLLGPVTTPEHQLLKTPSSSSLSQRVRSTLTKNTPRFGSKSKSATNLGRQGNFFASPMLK

inhibition, inactive:
CCCOc1ncnc2c1[nH]c1ccc(OC)cc12 5.1%
Cc1cc(O)ccc1NC(=S)NC(=O)c1cncc(Br)c1 11%
CC(C)CCNC(=O)c1cccc(C(=O)NCCC(C)C)c1 9.34%
COc1ccc(/C=N/N=C(\N)c2nonc2N)cc1OC 0.88%
COc1ccc(/C=N/N=C(\N)c2nonc2N)cc1 6.95%
C(=N\N=C\c1ccccc1)/c1ccccc1 5.71%
N/C(=N\N=C\c1cccc(O)c1)c1nonc1N 7.37%
Cc1ccc(/C=N/N=C/c2ccc(C)cc2)cc1 4.21%
COc1cc(/C=N/N=C(\N)c2nonc2N)cc(OC)c1O 19.5%
COc1ccc(C(=O)NN=C2CCCC2)cc1OC -4.29%
CC(C)NC(=O)N(C)C[C@H]1Oc2ccc(NC(=O)Cc3ccccc3)cc2C(=O)N([C@H](C)CO)C[C@@H]1C -4.37%
O=C(Nc1ccc(Cl)c(Cl)c1)N1N=CCC1c1ccccc1 (stereo not drawn) 0.69%
COc1ccc(-c2cc(C(F)F)n3ncc(C(=O)Nc4c(C)n(C)n(-c5ccccc5)c4=O)c3n2)cc1 5.73%
COc1ccccc1NS(=O)(=O)c1cc(NC(=S)NCCN2CCOCC2)ccc1N1CCOCC1 21.5%
Cc1ccc(S(=O)(=O)N2CCCCC2)cc1NC(=O)C1=NN(c2ccccc2)C(=O)CC1 4.16%
c1ccc(OCc2nc3ccccc3s2)cc1 7.47%
Fc1ccc(OCc2nc3ccccc3s2)cc1 3.88%
O=c1oc2ccccc2c(O)c1Sc1c(O)c2ccccc2oc1=O 16.1%
COc1cc(C(=O)NCCCCc2ccccc2)cc(OC)c1OC 5.47%
COc1ncnc2c1ncn2CCCNCc1ccccn1 12.9%
COC(=O)C(NC(C)=O)(Nc1sc2c(c1C(N)=O)CCCC2)C(F)(F)F (stereo not drawn) 4.3%
COc1ccc(CNc2ncc(-c3ccccc3)n2C)c2ccccc12 23.6%
COc1ccc(CNc2ncc(-c3ccc(Cl)cc3)n2C)c(OC)c1OC 16.9%
Cn1c(-c2ccc(F)cc2)cnc1NCc1ccc(F)cc1F 29.6%
Cn1c(-c2ccccc2)cnc1NCc1cc(Cl)ccc1O 31.7%
Cn1c(-c2ccc(F)cc2)cnc1NCc1ccccc1F 25.9%
COc1ccc(CNc2ncc(-c3cccc([N+](=O)[O-])c3)n2C)c(OC)c1OC 28.9%
Cc1ccc(CNc2nc3ccccc3n2C)o1 8.19%
COc1ccccc1CNc1ncc(-c2ccc(F)cc2)n1C 28.3%
COc1ccc(CNC(=O)c2ccc(Cn3nc(C)c([N+](=O)[O-])c3C)o2)cc1 5.77%
Cc1cc(C)c(SSc2nnnn2-c2ccccc2)c(C)c1 27.2%
CC1CN(C(=O)CCNC(=O)c2ccccc2Cl)CC(C)O1 (stereo not drawn) 4.76%
COC(=O)[C@H](C(C)C)N(Cc1ccccc1)S(=O)(=O)CCN1CCN(c2ccccc2)CC1 3.71%
Cc1c(Br)c([N+](=O)[O-])nn1CC(=O)Nc1nccs1 -2.73%
COc1ccc(S(=O)(=O)NC(CC(=O)NC2CCCC2)c2ccco2)cc1 (stereo not drawn) 5.91%
O=C(C1CCN(S(=O)(=O)c2cccc3nsnc23)CC1)N1CCc2ccccc2C1 -5.35%
Cn1c(-c2ccc(F)cc2)cnc1NCc1ccc(C#N)cc1 24.6%
Cn1c(-c2ccc(F)cc2)cnc1NCc1ccccc1 25.3%
O=C1C=CC(=O)N1c1ccccn1 7.4%
O=C(c1ccccc1)c1ccccc1N1C(=O)C=CC1=O 17.1%
COc1ccc(N2C(=O)C3CC(C)=C(C)CC3C2=O)c(OC)c1 (stereo not drawn) 0.34%
COc1cc(N2C(=O)C=CC2=O)c(OC)cc1Cl -11.4%
CCCc1cc(=O)[nH]c(SCC(=O)Nc2ccc(C)c(S(=O)(=O)N3CCCCC3)c2)n1 6.98%
COc1cccc(OC)c1C(=O)N1CCN(c2ccccn2)CC1 6.84%
COC(=O)c1c(NC(=O)c2cccnc2)sc(C(=O)N(C)C)c1C 4.99%
COc1ccc(-c2cc3cc(OC)c(OC)cc3c(C)n2)cc1 6.65%
COc1ccc(-c2cc3cc(OC)c(OC)cc3c(C)n2)cc1C 6.32%
COc1ccc(-c2cc(-c3ccccc3O)[nH]n2)cc1OC 13.3%
COc1ccc(-c2nc(N)ncc2-c2ccccc2OC)c(O)c1 5.57%
COc1ccccc1-c1c(-c2ccc(O)cc2O)n[nH]c1C(F)(F)F 13.8%
COc1ccc(-c2cc(-c3ccc(OC)c(OC)c3)n[nH]2)c(O)c1 8.89%
COc1ccc(-c2cncnc2-c2ccc(OC)cc2O)cc1 2.33%
COc1ccc(-c2c(-c3ccc(O)cc3O)n[nH]c2C(F)(F)F)cc1 9.47%
COc1ccc(CNC(=O)C2CCCN(c3nn4c(=O)cc(C)nc4s3)C2)cc1 (stereo not drawn) 12.2%
CC1C2Cn3c(nc4ccccc43)C1N(C(C)C)O2 (stereo not drawn) 10.4%
Nc1ccc(C(=O)O)cc1S(=O)(=O)O 14.3%
CCOC(=O)c1cnc2c(Cl)c(Cl)ccc2c1NCCN1CCOCC1 8.14%
O=C(NC(=S)Nc1ccccc1Br)C1CCCCC1 13%
CCCN(CC(=O)Nc1ccccc1C)C(=O)C1CCN(S(=O)(=O)c2ccc3c(c2)OCCO3)CC1 4.31%
O=C(CCc1ccccc1)n1nc(-c2ccccc2)nc1NCc1ccco1 7.46%
COc1ccc(-c2nc(C(=O)O)cs2)cc1OC -2.83%
COc1ccc(-c2nc(CCl)cs2)cc1OC 1.88%
CCOc1ccc(-c2cc(C(=O)OC)[nH]n2)cc1 0.73%
CN(C)S(=O)(=O)c1ccc(C(=O)Nc2cccc(S(=O)(=O)NC3=NCCC3)c2)cc1 3.74%
O=[N+]([O-])c1ccc(N2CCN(c3cccc(Cl)c3)CC2)cn1 8.34%
Cn1c(-c2ccccc2)c(C(=O)CC#N)c2ccccc21 5.99%
Cn1c(-c2ccccc2)c(C(=O)CCl)c2ccccc21 -6.3%
COc1cc(-c2cc(C(=O)O)c3cc4ccccc4cc3n2)cc(OC)c1OC 11.4%
CCOc1ccc2nc(-c3ccc(OC)c(OC)c3)cc(C(=O)O)c2c1 11.1%
COc1ccc(-c2cc(C(=O)Nc3ccc(C(N)=O)cc3)c3ccccc3n2)cc1OC 12.9%
COc1ccc(-c2cc(C(=O)Nc3ccc(S(N)(=O)=O)cc3)c3ccccc3n2)cc1OC -3.78%
O=C(Nc1ccc(NC(=O)C2CC2)cn1)c1ccccc1 9.99%
COc1ccccc1-c1noc(-c2ccccc2C(=O)NCc2ccco2)n1 4.73%
Cc1ccc(C)n1CCN1CCN(S(=O)(=O)c2ccc(F)cc2F)CC1 4.22%
S=c1[nH]nc(-c2ccco2)n1/N=C/c1ccccc1Cl 14.4%
S=c1[nH]nc(-c2ccco2)n1/N=C/c1c(Cl)cccc1Cl 8.7%
S=c1[nH]nc(-c2ccco2)n1/N=C/c1cccc(Cl)c1 12%
S=c1[nH]nc(-c2ccco2)n1/N=C/c1ccc(Cl)c(Cl)c1 7.47%
COc1cccc(NC(=O)CN(C)C(=O)CSc2nc3ccccc3s2)c1 -3.45%
CCOc1ccc(N2C(=O)CC(NCCc3ccc(S(N)(=O)=O)cc3)C2=O)cc1 (stereo not drawn) 9.91%
O=C(O)[C@H]1CCCC[C@H]1C(=O)Nc1ccc(S(=O)(=O)N2CCCCC2)cc1 6.35%
CCOc1ccc(/C=N/NC(=O)c2ccc(Cn3cc(Br)cn3)o2)cc1 -8.44%
CC(=O)C(=Nc1ccc(Cl)cc1Cl)NNc1cccc(Cl)c1 22.6%
c1ccc(Oc2cccc(OCCCCN3CCCC3)c2)cc1 18.1%
COC(=O)c1ccccc1OCCN1CCCCCC1 24.5%
CCC(=O)c1ccccc1OCCCN1CCC(Cc2ccccc2)CC1 16.5%
CC1CN(CCOc2cccc(Oc3ccccc3)c2)CC(C)O1 (stereo not drawn) 19.8%
CC1CC(C)CN(CCOc2cccc(Cl)c2Cl)C1 (stereo not drawn) 18.8%
CCN1CCN(Cc2ccc(OCc3ccccc3)c(OC)c2)CC1 14.4%
CCOc1ccccc1OCCN1CCC(Cc2ccccc2)CC1 11.1%
Clc1cccc(OCCCN2CCCC2)c1Cl 19%
CCc1ccc(/C([O-])=C(/C(=S)NCCN2CCOCC2)[n+]2ccccc2)cc1 -2.62%
CC[C@]12c3[nH]c4ccc(Cl)cc4c3CCN1C(=O)[C@@H](CC(=O)NCc1ccco1)C[C@@H]2C(=O)N1CCN(C(=O)C2CC2)CC1 9.23%
CC12CCC(=O)N1C(C(=O)N1CCN(S(=O)(=O)c3ccccc3F)CC1)CS2 (stereo not drawn) 2.86%
CCOC(=O)c1ccc2c(c1)nc(-c1ccc(F)cc1)c1nccn12 0.78%
COc1ccc(CN2CCOCCOCCOCCOCCOCC2)cc1 12.1%
CCC(=O)Nc1cccc(NC(=O)CN2CCN(c3ccccc3OC)CC2)c1 9.77%
Cc1ccc(C2(C)NC(=O)N(CC(=O)N(c3ccccc3)C3CCS(=O)(=O)C3)C2=O)cc1 (stereo not drawn) -6.22%

Reference: PubChem BioAssay AID624330 (Southern Research Specialized Biocontainment Screening …, 2012)
